# PLK1 PBD block: qHTS for Inhibitors of PLK1-PDB (polo-like kinase 1 - polo-box domain): Primary Screen. Potency, µM, without a hit: max response, negative = inhibition, usual class: inhibitors. Serine/threonine-protein kinase PLK1 (Homo sapiens), P53350. 360,000 tested, 2.8% active. Plk1 PBD binding of FITC phosphopeptide, fluorescence polarization; further: potency means the concentration at half of the fitted maximal effect; series mostly up to about 57 µM; nearly all actives have a fitted effect of over 65% in size
# Sfp PPTase inh: qHTS Assay for Inhibitors of Bacillus subtilis Sfp phosphopantetheinyl transferase (PPTase); 4'-phosphopantetheinyl transferase ffp (Bacillus subtilis), Q9F4F7; Biochemical Sfp PPTase activity, qHTS; Potency, µM, inactives show largest response in the series, negative = inhibition, usual class: inhibitors; 310,000 tested, 3.5% active;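 further: the enzyme is Sfp with the accession as filed and its product quenches rhodamine fluorescence; potency means the concentration at half of the fitted maximal effect; 0% = enzyme reaction without inhibitor and -100% = no enzyme wells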
#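 Fluorescence-quenching assay: 15 nM Sfp-PPTase preincubated 15 min at room temperature with compound, then 5 uM rhodamine-CoA and 12.5 uM BHQ-2-labelled YbbR peptide added. Fluorescence (ex 525/em 598 nm) read at start and after 30 min; difference gives rate.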
# VDR inh: Inhibitors of the vitamin D receptor (VDR): qHTS. Potency, µM, inactives show max response, negative = inhibition, usual class: inhibitors. 400,000 tested, 0.93% active. VDR-SRC2-3 peptide fluorescence polarization, 2 h. Vitamin D3 receptor (Homo sapiens), P11473. AID 504847, 2011; further: potency means the concentration at half of the fitted maximal effect
# Target sequence (P11473 whole entry, looked up): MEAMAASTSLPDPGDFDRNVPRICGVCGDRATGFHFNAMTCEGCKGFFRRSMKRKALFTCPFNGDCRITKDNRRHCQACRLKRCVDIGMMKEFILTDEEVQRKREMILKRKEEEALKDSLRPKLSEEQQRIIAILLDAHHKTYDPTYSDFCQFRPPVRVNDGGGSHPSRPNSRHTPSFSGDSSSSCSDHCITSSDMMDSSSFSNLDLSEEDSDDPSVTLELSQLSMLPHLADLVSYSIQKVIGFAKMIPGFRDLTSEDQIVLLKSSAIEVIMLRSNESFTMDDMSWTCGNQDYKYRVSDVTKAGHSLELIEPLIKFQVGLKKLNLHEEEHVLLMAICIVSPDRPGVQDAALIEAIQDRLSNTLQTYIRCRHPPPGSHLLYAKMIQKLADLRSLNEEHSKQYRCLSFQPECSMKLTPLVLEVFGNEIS
#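 Fluorescence polarization assay of small-molecule disruption of VDR binding to coregulator peptide SRC2-3. Compounds and controls pin-transferred, then read after 2 h incubation at ambient room temperature.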
# G9a inh: qHTS Assay for Inhibitors of Histone Lysine Methyltransferase G9a | Potency, µM (doses to about 102 µM), for the others: at the highest dose activity, negative = inhibition, actives largely listed as inhibitors | Histone-lysine N-methyltransferase EHMT2 (Homo sapiens), Q96KQ7 | 350,000 tested, 8.8% active | G9a H3K9 monomethylation, AlphaScreen, 2 h; further: potency means the concentration at half of the fitted maximal effect; nearly all actives have a fitted effect of over 75% in size
# Target sequence (Q96KQ7 913-1193 limits assumed): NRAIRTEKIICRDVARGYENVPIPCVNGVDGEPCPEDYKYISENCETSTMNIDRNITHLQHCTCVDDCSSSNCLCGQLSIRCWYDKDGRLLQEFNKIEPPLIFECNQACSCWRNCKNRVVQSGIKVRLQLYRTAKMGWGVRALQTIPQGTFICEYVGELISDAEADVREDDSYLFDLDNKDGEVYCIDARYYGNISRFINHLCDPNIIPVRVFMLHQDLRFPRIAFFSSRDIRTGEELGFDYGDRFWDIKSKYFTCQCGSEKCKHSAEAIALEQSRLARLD
#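 G9a (20 nM) was preincubated 15 min with compound, then reacted 2 h at room temperature with 500 nM biotin-H3K9 peptide and 20 µM SAM. Monomethyl-H3K9 detected by AlphaScreen using anti-H3K9me1 antibody.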
# CCT modulator: High-Throughput Screening for Modulators of Cytosolic Chaperonin Activity; purified chaperonin ATPase assay, HTRF ADP detection, 30 min; activity change, % (no concentration beside the values), hits read low; 360,000 tested, 0.3% active; AID 651819, 2012; in the data active means activity change below about -30%
#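 TRiC at 40 or 20 nM final (batch-dependent) in 30 mM Tris pH 7.4, 100 mM KCl, 5 mM MgCl2, 1 mM DTT, with compound at single 76 uM and 10 uM ATP, 30 min at 37 deg C. ADP detected by HTRF Transcreener, 665/615 ratio.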
# Mm-Cpn inhibitor: Inhibitors of TCP-1 ring complex (TRiC) of Methanococcus maripaludis (MmCpn): qHTS. 330,000 tested, 0.031% active. AID 504842, 2011. purified Mm-Cpn ATPase, ADP Transcreener TR-FRET. Potency, µM (top dose mostly 76.9 µM), inactives show at the top dose activity, negative = inhibition, most hits filed as inhibitors; further: potency means the concentration at half of the fitted maximal effect; nearly all actives have a fitted effect of over 80% in size
#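 25 nM Mm-CPN + cpd, 10 min 37°C; + 10 uM ATP, 30 min 37°C; buffer 30 mM Tris pH 7.4, 100 mM KCl, 5 mM MgCl2, 1 mM DTT; Transcreener ADP HTRF detection 30 min RT.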
# Active calls of the source: *; ? = inconclusive; / = not tested or not shown; [ ] = remark or other dose. The list is not random: actives were taken first. Their share in the collection is about 10%. Unless noted, the call rests on the fitted dose curve; in most records, active means well fitted curve in the direction sought with a large enough effect; inconclusive means small, poorly fitted or top-dose-only effect, or another doubt; inactive means no such curve, though single readings can be large; an effect the other way counts as inactive or inconclusive. Unless noted, on the % scale 0 is the no-effect control and ±100 the full control effect.
SMILES,PLK1 PBD block,Sfp PPTase inh,VDR inh,G9a inh,CCT modulator,Mm-Cpn inhibitor
Oc1cc2c(cc1O)[C@H]1c3ccccc3CNC1CC2 (some centres not stated),/,/,/,0.5µM*,/,/
O=C(O)CNC(=O)[C@@H](CS)Cc1ccccc1,/,35µM*,0%,?,/,/
O=C1C(c2ccccc2)=C(N2CC2)c2ccccc21,-6%,8%,3%,40µM*,-2,-2%
CCOC(=O)[C@]12Cc3ccc(C)cc3[C@H]1N(C1CCCCC1)C(=O)c1cc(OC)ccc12,4.2µM*,/,/,/,0,/
CC(C)NC(=O)C(C)N1CCN(S(=O)(=O)c2ccc3ccccc3c2)CC1 (configuration not stated),-20%,-29%,-1%,25µM*,-4,0%
Cc1cccc(-n2c(O)c(/C=N/Nc3nc4c(c(=O)n(C)c(=O)n4C)n3C)c(=O)[nH]c2=S)c1,?,56µM*,-1%,?,0,-2%
Cc1ccc(NC(=O)Cn2c(=O)oc3ccccc32)cc1C,21µM*,-3%,?,-14%,-1,2%
COc1ccc(CCNc2nccn(-c3ccc(C)c(C)c3)c2=O)cc1OC,/,/,3%,?,/,/
COc1ccccc1OCC#CCN1CCCC1,-4%,?,8%,/,-1,0%
O=C(NCc1ccco1)c1ccc(Cn2c(=O)c3ccccc3n(Cc3cccc(F)c3)c2=O)cc1,15µM*,-28%,?,5%,-1,0%
COc1cc2c(ccc3c4cc(OC)c(OC)cc4c[n+](C)c23)cc1O,-6%,/,-5%,/,-1,/
COc1ccc(-n2c(/C=C/c3ccc(O)c(O)c3)nc3ccccc3c2=O)cc1,42%,-23%,-8%,32µM*,0,-2%
Cc1cccc(-n2c(CC3C(=O)Nc4ccc(C)cc43)nc3ccccc3c2=O)c1 (configuration not stated),/,/,2%,?,/,/
O=[N+]([O-])/C=C/c1ccc2c(c1)OCO2,/,/,7.1µM*,2.1µM*,/,/
CN(C)S(=O)(=O)c1cc(NC(=O)COC(=O)Cc2ccccc2)ccc1Cl,30µM*,6%,?,-3%[59 µM],0,4%
CCCCC/C=C\C/C=C\C/C=C\C/C=C\CCCC(=O)NC(C)C(=O)O (configuration not stated),/,2%,-13%,/,/,/
NCC(CC(=O)O)c1ccc(Cl)s1 (configuration not stated),/,24%,4%,37%[59 µM],/,/
CCOc1ccc2nc(NC(=O)c3cccn(Cc4ccccc4)c3=O)sc2c1,/,/,10%,-2%[59 µM],/,/
C=CCC1(C(C)CCC)C(=O)N=C(S)NC1=O (configuration not stated),/,23%,4%,3%[59 µM],/,/
CCOc1cc(-c2ccc(N)c(OCC)c2)ccc1N,3.4µM*,-27%,-30%,?,0,-8%
CCC(C=C[C@@H]1OC(=O)C=C[C@H]1C)=C[C@H](C)CC=CC(C)=C[C@@H](C)C(=O)[C@@H](C)[C@H](O)[C@@H](C)CC(C)=CC(=O)O,/,0.71µM*,1.6µM*,?,/,/
Cc1ccccc1-n1c(O)c(/C=N/NC(=O)c2ccccc2O)c(=O)[nH]c1=S,4.2µM*,6%,?,32%[59 µM],-2,3%
NNc1n[nH]c(=S)n1N,9%,2.8µM*,-21%,25µM*,1,-2%
CN1C(=O)/C(=C\c2ccc(N3CCCCCC3)cc2)C(=O)NC1=S,2.1µM*,?,?,28µM*,-1,-2%
C(=C\c1ccccc1)/CN1CCN(CCOC(c2ccccc2)c2ccccc2)CC1,/,56µM*,-10%,11µM*,/,/
SMILES,PLK1 PBD block,Sfp PPTase inh,VDR inh,G9a inh,CCT modulator,Mm-Cpn inhibitor
C[C@]12CC[C@H](O)C[C@H]1CCC1C2CC[C@]2(C)[C@@H](c3ccc(=O)oc3)C[C@H]3O[C@]132 (some centres not stated),/,0%,?,-34%[12.7 µM],/,/
O=C(COc1ccccc1)N1CCN(CCN2C(=O)c3cccc4cccc(c34)C2=O)CC1,17µM*,8%,-12%,-39%,0,-4%
CN1CC[C@@]2(c3cccc(O)c3)Cc3nc4ccccc4cc3C[C@H]2C1,/,79µM*,2%,/,/,/
CCc1c(C)nc(N)nc1N1N=C1SCC(=O)OC,-8%,22%,-7%,22%[12.7 µM],-2,1%
c1ccc(N2CC[C@@]3(CCCNC3)C2)cc1,/,?,50µM*,-30%[12.7 µM],/,/
O=C(CCN1CC=C(c2ccccc2)CC1)NCc1ccccc1,-11%,/,/,/,0,/
C=CCN1CC[C@]23c4c5ccc(O)c4O[C@@H]2C(=O)CC[C@]3(O)[C@H]1C5,/,-18%,0%,0%[21.5 µM],/,/
O=[N+]([O-])c1cccc(CN2CC=C(c3ccc(F)cc3)CC2)c1,-9%,-4%,1%,?,-9,2%
COCC(=O)N1CCC2(CCCN(Cc3ccncc3)C2)CC1,/,-4%,-7%,-4%[12.7 µM],/,/
COc1ccc(CCNC(=O)c2ccc3c(c2)CCN3S(=O)(=O)c2ccc(C)cc2)cc1OC,/,/,5%,5µM*,/,/
CNC(=O)OCCc1nccn1C,0%,2%,5%,7%[59 µM],-4,0%
c1ccc(-c2cc3c(nc2-c2ccccc2)CCNC3)cc1,/,12%,/,/,/,/
Cc1ccc(-n2c(O)c(/C=N/N3CCCCCC3)c(=O)[nH]c2=O)cc1C,-4%,-1%,11%,?,-1,-1%
COCC(=O)N(c1c(C)cccc1C)C(C)C(=O)OC (configuration not stated),/,26%,9%,3%[12.7 µM],/,/
O=C1Nc2ccccc2C1Cc1nc2ccccc2c(=O)n1-c1ccccc1 (configuration not stated),21µM*,-5%,?,-35%,-2,-4%
CCOC(=O)N1CCN(/[N+]([O-])=N/Oc2ccc([N+](=O)[O-])cc2[N+](=O)[O-])CC1C (configuration not stated),/,-9%,56µM*,/,/,/

# From PubChem
